In PubChem BioAssay (EPA / NIEHS):
Records with an inconclusive call do not appear. Activity calls are given as the source filed them. The calls were made as follows, unless noted: active = hit-call score of the fitted dose curve at least 0.9, where 1 is the maximum; inconclusive = response in the unintended direction; inactive = score below 0.9.

Legend:
[1] = biological target: T1, Thyroid hormone receptor alpha (Rattus norvegicus) + Thyroid hormone receptor beta (Rattus norvegicus) (UniProt P18113+P63059); assay: TOX21_TR_LUC_GH3_Agonist_Followup: Tox21 GH3 Thyroid Hormone Receptor Agonism Luciferase Follow-Up Assay (AID 2283939)
T1 sequence (P63059 whole entry, looked up): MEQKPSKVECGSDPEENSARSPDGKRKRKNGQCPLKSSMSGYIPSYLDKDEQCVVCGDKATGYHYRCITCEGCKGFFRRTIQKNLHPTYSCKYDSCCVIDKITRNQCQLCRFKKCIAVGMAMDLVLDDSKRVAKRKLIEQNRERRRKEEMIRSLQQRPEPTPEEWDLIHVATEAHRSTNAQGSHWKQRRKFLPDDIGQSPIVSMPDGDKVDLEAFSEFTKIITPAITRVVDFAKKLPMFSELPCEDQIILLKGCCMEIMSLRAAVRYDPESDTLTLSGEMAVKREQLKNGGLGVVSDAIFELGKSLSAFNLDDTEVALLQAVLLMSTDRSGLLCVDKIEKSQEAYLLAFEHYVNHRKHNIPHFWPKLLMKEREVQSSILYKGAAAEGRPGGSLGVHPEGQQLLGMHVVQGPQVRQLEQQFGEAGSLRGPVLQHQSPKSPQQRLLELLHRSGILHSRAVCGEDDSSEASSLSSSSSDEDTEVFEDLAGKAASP
T1 sequence (P18113 whole entry, looked up): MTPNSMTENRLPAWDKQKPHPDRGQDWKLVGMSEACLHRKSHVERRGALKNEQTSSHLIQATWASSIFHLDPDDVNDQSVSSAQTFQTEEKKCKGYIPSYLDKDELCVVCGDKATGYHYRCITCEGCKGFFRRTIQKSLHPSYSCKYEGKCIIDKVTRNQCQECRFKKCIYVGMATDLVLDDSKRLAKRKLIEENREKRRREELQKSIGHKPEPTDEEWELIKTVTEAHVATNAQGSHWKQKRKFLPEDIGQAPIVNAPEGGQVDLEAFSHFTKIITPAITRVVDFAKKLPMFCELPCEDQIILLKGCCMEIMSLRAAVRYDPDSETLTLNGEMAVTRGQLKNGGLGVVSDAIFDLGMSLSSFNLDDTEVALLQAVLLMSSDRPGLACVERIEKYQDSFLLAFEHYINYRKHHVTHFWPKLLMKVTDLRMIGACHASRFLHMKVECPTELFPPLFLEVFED
Procedure, shortened: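 Agonist-mode confirmatory run: 15 concentrations (5 nM to 92 uM final) on GH3 rat pituitary cells, 24 h at 37C/5% CO2, T3 as positive control. Luminescence read with ONE-Glo after 30 min.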

THRA (gene 7067) [2] = biological target: THRA (gene 7067) (UniProt P10827); assay: TOX21_TRA_COA_Agonist_Followup_ratio: Tox21 Thyroid Hormone Receptor alpha Agonism through Coactivator Recruitment Follow-Up Assay, Ratio (AID 2283948; active = hit-call score of the fitted dose curve at least 0.9, where 1 is the maximum; inactive = score below 0.9)
Chain of THRA (gene 7067) (P10827 whole entry, looked up, the tested form may be a part): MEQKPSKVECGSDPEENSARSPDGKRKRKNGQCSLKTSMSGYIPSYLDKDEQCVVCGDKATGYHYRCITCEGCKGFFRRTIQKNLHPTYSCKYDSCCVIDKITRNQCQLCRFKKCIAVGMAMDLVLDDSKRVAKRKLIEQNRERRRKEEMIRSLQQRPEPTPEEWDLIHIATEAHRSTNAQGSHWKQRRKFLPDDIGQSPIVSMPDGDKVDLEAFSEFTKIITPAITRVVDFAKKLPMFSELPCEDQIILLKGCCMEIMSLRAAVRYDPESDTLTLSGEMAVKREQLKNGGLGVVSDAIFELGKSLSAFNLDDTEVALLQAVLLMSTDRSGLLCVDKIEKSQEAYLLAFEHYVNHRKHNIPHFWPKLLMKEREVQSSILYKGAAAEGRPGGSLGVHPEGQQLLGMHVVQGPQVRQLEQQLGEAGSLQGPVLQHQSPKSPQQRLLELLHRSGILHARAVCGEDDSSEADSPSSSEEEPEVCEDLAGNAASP
Procedure, shortened: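 GST-TRa LBD 2.5 nM + 0.10% BSA + cpd; add fluorescein-SRC-2 200 nM, Tb-anti-GST 2 nM. TR-FRET ex 340, em 520/495 ratio. Norm: DMSO 0%, T3 100%; gain-of-signal fit.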

THRB (gene 7068) [3] = biological target: THRB (gene 7068) (UniProt P10828); assay: TOX21_TRB_BLA_Agonist_Followup_ratio: Tox21 Thyroid Hormone Receptor beta Agonism Beta-lactamase (BLA) Follow-Up Assay, Ratio (AID 2283954)
Chain of THRB (gene 7068) (P10828 whole entry, looked up, the tested form may be a part): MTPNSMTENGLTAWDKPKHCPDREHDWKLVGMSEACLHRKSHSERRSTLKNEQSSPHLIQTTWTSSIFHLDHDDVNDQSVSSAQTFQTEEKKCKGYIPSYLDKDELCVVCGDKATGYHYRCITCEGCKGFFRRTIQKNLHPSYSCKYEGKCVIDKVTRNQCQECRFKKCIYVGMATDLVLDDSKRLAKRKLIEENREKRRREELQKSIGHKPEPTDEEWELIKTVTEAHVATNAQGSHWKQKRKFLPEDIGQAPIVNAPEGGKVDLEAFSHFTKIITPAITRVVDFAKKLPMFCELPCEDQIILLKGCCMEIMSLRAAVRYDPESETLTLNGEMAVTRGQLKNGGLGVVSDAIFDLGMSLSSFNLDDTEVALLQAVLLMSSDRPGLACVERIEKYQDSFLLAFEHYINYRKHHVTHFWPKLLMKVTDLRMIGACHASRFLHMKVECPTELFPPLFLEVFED
Procedure, shortened: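 Agonist mode: compounds (11-point, triplicate) incubated 18 h with HEK293T cells carrying GAL4-DBD/human TRβ-LBD and UAS-β-lactamase. Blue/green (460/530 nm) FRET ratio read after 2 h CCF4-AM loading; CellTiter-Glo viability run in the same plates.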

THRB (gene 7068) [4] = biological target: THRB (gene 7068) (UniProt P10828); assay: TOX21_TRB_COA_Agonist_Followup_ratio: Tox21 Thyroid Hormone Receptor beta Agonism through Coactivator Recruitment Follow-Up Assay, Ratio (AID 2283963; active = hit-call score of the fitted dose curve at least 0.9, where 1 is the maximum; inactive = score below 0.9)
Procedure, shortened: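 First, the GST-fused TRβ ligand-binding domain (5.0 nM) was incubated with test compound in 0.10% BSA. Next, fluorescein-tagged SRC-2 peptide (200 nM) and terbium anti-GST antibody (2 nM) were added. Finally, TR-FRET emission ratios were normalized against DMSO and T3 controls.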

[5] = biological target: T1, Thyroid hormone receptor alpha (Rattus norvegicus) + Thyroid hormone receptor beta (Rattus norvegicus); assay: TOX21_TR_LUC_GH3_Antagonist_Followup: Tox21 GH3 Thyroid Hormone Receptor Antagonism Luciferase Follow-Up Assay (AID 2283942)
Procedure, shortened: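 In a GH3 luciferase reporter line, test chemicals spanning 92 uM to 5nM final are co-incubated 24 h with 1.0 nM T3. Activity is expressed as relative luminescence units and analysed relative to DMSO.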

THRA (gene 7067) [6] = biological target: THRA (gene 7067) (UniProt P10827); assay: TOX21_TRA_COA_Antagonist_Followup_ratio: Tox21 Thyroid Hormone Receptor alpha Antagonism through Coactivator Recruitment Follow-Up Assay, Ratio (AID 2283953)
Procedure, shortened: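 We measured antagonism of T3-type coactivator recruitment using a TR-FRET ratio (emission 520 and 495 nm) between a Tb-labelled anti-GST antibody on TRα LBD (2.5 nM) and SRC-2 peptide (200 nM). Activity was scaled between DMSO and T3 wells.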

THRB (gene 7068) [7] = biological target: THRB (gene 7068) (UniProt P10828); assay: TOX21_TRB_BLA_Antagonist_Followup_ratio: Tox21 Thyroid Hormone Receptor beta Antagonism Beta-lactamase (BLA) Follow-Up Assay, Ratio (AID 2283958)
Procedure, shortened: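 Read-out: blue/green (460:530 nm) ratio of cleaved to uncleaved CCF4-AM after 2 h at room temperature, fitted against DMSO baseline. HEK293T UAS-bla cells carrying GAL4-human TRβ LBD were exposed 18 h, 37C/5% CO2.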

[8] = TOX21_TRB_BLA_Antagonist_Followup_viability: Viability Assessment in the Tox21 Thyroid Hormone Receptor beta Antagonism Beta-lactamase (BLA) Follow-Up Assay (AID 2283961)
Procedure, shortened: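 Viability read as CellTiter-Glo ATP luminescence (loss of signal = cytotoxicity) in the same plates as the TRβ-bla readout. TRβ-LBD/GAL4 UAS-bla HEK293T cells were exposed to compounds, 11 concentrations in triplicate, for 18 h at 37C/5% CO2.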

THRB (gene 7068) [9] = biological target: THRB (gene 7068) (UniProt P10828); assay: TOX21_TRB_COA_Antagonist_Followup_ratio: Tox21 Thyroid Hormone Receptor beta Antagonism through Coactivator Recruitment Follow-Up Assay, Ratio (AID 2283967)
Procedure, shortened: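 Coactivator (SRC-2) recruitment to purified GST-TRβ ligand-binding domain is monitored by terbium-to-fluorescein energy transfer, emission ratio 520:495 nm. DMSO wells define 0% and T3 wells 100% activity.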

PGR (gene 5241) [10] = biological target: PGR (gene 5241) (UniProt P06401); assay: TOX21_PR_BLA_Followup_Antagonist_ratio: Tox21 HEK293 Progesterone Receptor (PR) Antagonism Beta-lactamase Follow-Up Assay, Ratio (AID 2283934)
Chain of PGR (gene 5241) (P06401 whole entry, looked up, the tested form may be a part): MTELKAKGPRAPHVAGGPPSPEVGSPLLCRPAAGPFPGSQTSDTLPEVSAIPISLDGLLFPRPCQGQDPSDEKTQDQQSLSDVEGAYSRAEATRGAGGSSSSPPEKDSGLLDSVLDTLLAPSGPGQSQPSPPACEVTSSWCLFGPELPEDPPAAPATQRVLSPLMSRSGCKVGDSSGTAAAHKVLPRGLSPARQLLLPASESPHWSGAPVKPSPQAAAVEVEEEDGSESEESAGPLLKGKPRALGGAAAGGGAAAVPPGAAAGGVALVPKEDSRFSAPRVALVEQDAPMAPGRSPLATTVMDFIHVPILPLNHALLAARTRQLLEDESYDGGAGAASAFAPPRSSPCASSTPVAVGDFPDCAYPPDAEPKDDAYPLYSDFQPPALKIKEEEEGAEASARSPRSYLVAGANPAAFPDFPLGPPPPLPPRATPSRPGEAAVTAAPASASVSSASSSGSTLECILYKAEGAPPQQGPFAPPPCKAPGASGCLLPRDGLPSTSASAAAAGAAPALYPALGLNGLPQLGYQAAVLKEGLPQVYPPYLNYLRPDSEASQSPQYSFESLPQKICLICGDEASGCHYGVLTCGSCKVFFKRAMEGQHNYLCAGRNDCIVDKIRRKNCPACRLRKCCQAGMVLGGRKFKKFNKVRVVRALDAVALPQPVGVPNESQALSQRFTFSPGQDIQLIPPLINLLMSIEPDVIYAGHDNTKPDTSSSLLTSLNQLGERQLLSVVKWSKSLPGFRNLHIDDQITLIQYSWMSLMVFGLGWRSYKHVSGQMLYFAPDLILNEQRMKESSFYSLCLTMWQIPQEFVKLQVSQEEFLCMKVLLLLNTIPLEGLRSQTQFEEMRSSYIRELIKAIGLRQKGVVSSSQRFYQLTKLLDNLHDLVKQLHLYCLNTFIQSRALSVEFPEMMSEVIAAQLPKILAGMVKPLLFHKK
Procedure, shortened: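 Read-out: blue/green beta-lactamase FRET ratio (cleaved ch2 over uncleaved ch1), fitted relative to DMSO baseline. Cells: PR-UAS-bla HEK293T, GAL4-UAS reporter, stimulated with 1 nM R5020 final; 16 hr compound exposure, 37C.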

[11] = TOX21_PR_BLA_Followup_Agonist_viability: Viability Assessment in the Tox21 HEK293 Progesterone Receptor (PR) Agonism Beta-lactamase Follow-Up Assay (AID 2283935);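 also: signal loss means lower viability so actives are cytotoxic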
Procedure, shortened: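 Luminescent ATP quantitation (CellTiter-Glo, 30 min, room temperature) in the same wells as the beta-lactamase read, on PR-UAS-bla HEK293T cells exposed to compound for 16 hr at 37C in 2% charcoal-stripped serum.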

[12] = TOX21_PR_LUC_Followup_Antagonist_viability: Viability Assessment in the Tox21 HEK293 Progesterone Receptor (PR) Antagonism Luciferase Follow-Up Assay (AID 2283940)
Procedure, shortened: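 Read-out: CellTiter-Glo ATP luminescence, loss of signal taken as reduced viability. Cells: HEK293-PR-A-luc, 3,000/well, 5 h settling, then 16 h compound exposure at 37C, 0% CO2.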

[13] = TOX21_PR_LUC_Followup_Agonist_viability: Viability Assessment in the Tox21 HEK293 Progesterone Receptor (PR) Agonism Luciferase Follow-Up Assay (AID 2283941);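 also: loss of signal means cytotoxicity so actives lower viability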
Procedure, shortened: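 Cytotoxicity counter-screen: ATP content by CellTiter-Glo luminescence, loss of signal = reduced viability. HEK293-PR-A-luc, 3,000 cells/well, compound exposure 16 h, 37C.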

[14] = TOX21_PR_BLA_Followup_Antagonist_viability: Viability Assessment in the Tox21 HEK293 Progesterone Receptor (PR) Antagonism Beta-lactamase Follow-Up Assay (AID 2283936);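 also: cells exposed to compound with R5020 agonist for 16 h; hits lower the luminescence signal meaning cytotoxicity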
Procedure, shortened: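 PR-UAS-bla HEK293T cells in medium with 2% charcoal-stripped FBS were treated with compounds plus R5020 for 16 hr at 37C. After the beta-lactamase read, CellTiter-Glo was added to the same wells and luminescence read after 30 min at room temperature.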

PGR (gene 5241) [15] = biological target: PGR (gene 5241) (UniProt P06401); assay: TOX21_PR_LUC_Followup_Antagonist: Tox21 HEK293 Progesterone Receptor (PR) Antagonism Luciferase Follow-Up Assay (AID 2283938);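 also: curve fitted upward as signal gain over DMSO baseline despite antagonist label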
Procedure, shortened: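 Luminescence from ONE-Glo reagent, measured after 30 min at room temperature, served as readout. Cells (HEK293 carrying PR-A-luc) had been treated 16 h at 37C with DMSO-dissolved compounds. Activity was fitted against DMSO controls.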

[16] = CEETOX_H295R_PROG_noMTC: CeeTox H295R High-throughput Steroidogenesis Assay for Progesterone (PROG), maximum tolerated concentration (MTC) filtered results only (AID 2283920; active = hit-call score of the fitted dose curve at least 0.9, where 1 is the maximum; inactive = score below 0.9); settings: actives raise or lower the signal
Procedure, shortened: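 Progesterone synthesis in the human adrenal line H295R is measured by HPLC-MS/MS after 48 h chemical exposure following 48 h forskolin (10 uM) stimulation. Activity in either direction is fitted relative to DMSO.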

OCCCCC(O)CO (configuration not stated)
outcome [1]: inactive | outcome (THRA (gene 7067) [2]): inactive | outcome (THRB (gene 7068) [3]): inactive | outcome (THRB (gene 7068) [4]): inactive

Oc1c(Cl)cc(Cl)c(Cl)c1Cc1c(O)c(Cl)cc(Cl)c1Cl
AC50 [5]: 12.7 µM (active) | outcome (THRA (gene 7067) [6]): inactive | AC50 (THRB (gene 7068) [7]): 20 µM (active) | AC50 [8]: 8.64 µM (active) | outcome (THRB (gene 7068) [9]): inactive

O=c1c(O)c(-c2ccc(O)cc2)oc2cc(O)cc(O)c12
AC50 (PGR (gene 5241) [10]): 43.7 µM (active) | outcome [11]: inactive | outcome [12]: inactive | outcome [13]: inactive

CC(=O)Nc1ccc(C(=O)CCl)cc1
outcome (THRA (gene 7067) [2]): inactive | outcome (THRB (gene 7068) [4]): inactive

Clc1ccc(C(c2ccccc2Cl)C(Cl)Cl)cc1 (configuration not stated)
AC50 (PGR (gene 5241) [10]): 11 µM (active) | outcome [11]: inactive | outcome [14]: inactive | AC50 (PGR (gene 5241) [15]): 13.1 µM (active)

COc1ccc(OC)c(N=Nc2c(O)ccc3ccccc23)c1
outcome [16]: inactive

Cc1cc(C)nc(NS(=O)(=O)c2ccc(N)cc2)n1
outcome [1]: inactive | outcome (THRA (gene 7067) [2]): inactive | outcome (THRB (gene 7068) [4]): inactive

O=Cc1ccccc1S(=O)(=O)O
outcome [1]: inactive | outcome (THRA (gene 7067) [2]): inactive | outcome (THRB (gene 7068) [4]): inactive

N#Cc1ccc(CC(=O)c2cccc(C(F)(F)F)c2)cc1
AC50 (PGR (gene 5241) [10]): 46.1 µM (active) | outcome [11]: inactive | outcome [14]: inactive | AC50 (PGR (gene 5241) [15]): 32 µM (active) | outcome [12]: inactive | outcome [13]: inactive
